In PubChem BioAssay (NCATS):
Values joined by “and” are separate entries in the source; they are usually repeats but may differ in a detail not shown here. Equal values may be shown once. Unmarked numbers belong to inactive results. Results filed as inconclusive are left out. Where a call stands in place of a potency, no number is given. Active and inactive are the calls of the source. Unless noted, calls follow the shape of the dose curve; as a rule, active = well fitted curve in the direction sought with a large enough effect; inconclusive = small, poorly fitted or top-dose-only effect, or another doubt; inactive = no such curve, though single readings can be large; an effect the other way counts as inactive or inconclusive.

What was measured:
[1] = Cellular Toxicity (caspase-3) HepG2 (AID 654);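 also: cells exposed to compound for 16 hours before reading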
Outline: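 Caspase 3/7 activation is measured as a luminescence increase (aminoluciferin substrate) after 16 h compound exposure of human hepatocarcinoma HepG2 cells. AC50 values are Hill fits, scaled between DMSO baseline and 100 uM tamoxifen stimulation.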

[2] = Cellular Toxicity (caspase-3) HUV-EC-C (AID 656)
Outline: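 Concentration-dependent caspase 3/7 induction was assessed in HUV-EC-C cells exposed for 16 hours. Data scaled between DMSO and tamoxifen (100 uM) controls.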

[3] = Cellular Toxicity (caspase-3) SHSY5Y (AID 657);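 also: cells exposed to compound for 16 hours at 37 °C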
Outline: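 Readout: caspase-cleaved peptide-aminoluciferin substrate driving luciferase light in SH-SY5Y neuroblastoma cells after 16 h treatment. Response normalized to DMSO and 10 uM staurosporine controls.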

[4] = Cellular Toxicity (caspase-3) BJ (AID 658)
Outline: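 Plated BJ cells (1000/well) rested 5 hr, received compound for 16 hr at 37 °C, then Caspase-Glo 3/7 reagent for 1 hr at room temperature before luminescence reading.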

[5] = Cellular Toxicity (caspase-3) Mesangial (AID 660);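 also: combined caspase 3 and 7 activity read by Caspase-Glo luminescence; cells exposed to compound for 16 h before the caspase read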
Outline: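 Caspase 3/7 activation measured by Caspase-Glo 3/7 luminescence (20 min, room temperature) following 16 h exposure of mesangial cells (1000/well); AC50 from Hill-equation fit, normalized to DMSO and 100 uM tamoxifen.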

[6] = Cellular Toxicity (caspase-3) SK-N-SH (AID 661)
Outline: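 Caspase 3/7 activation was read by luminogenic substrate cleavage after 16 hour treatment of SK-N-SH cells. Signal was scaled between DMSO and 10 uM staurosporine, and concentration-response data were fitted with the Hill equation for AC50.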

[7] = Cellular Toxicity (caspase-3) H-4-II-E (AID 663); conditions: Potency: caspase-3 activation;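 also: cells exposed to compound for 16 hr before readout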
Outline: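 Caspase 3/7 activation measured in H-4-II-E cells in complete culture medium after 16 hr treatment at 37 °C, using luciferase-coupled substrate readout; AC50 values come from Hill-equation fits of normalized concentration-response data.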

[8] = Cellular Toxicity (caspase-3) N2a (AID 665);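 also: compound exposure lasted 16 h at 37 °C before readout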
Outline: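 Caspase-3/7 activation measured as luminescence from Caspase-Glo reagent (1 h, room temperature) after 16 h compound exposure of mouse N2a cells. AC50 values from Hill-equation concentration-response, scaled between DMSO and 10 uM staurosporine.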

[9] = Cell Viability - LYMP2-001 (AID 921); also: nearly all actives have a fitted effect of over 70% in size; also: potency is read from the fitted curve at half-maximal effect
Outline: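 A lymphoblastoid cell line of human origin was treated with library compounds across a concentration series for 24 hours, and viable cell number was estimated from ATP-driven luciferase light output. Hill modeling gave AC50.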

[10] = Cell Viability - LYMP1-002 - Assay at 16 hr (AID 948)
Outline: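 In this qHTS, lymphoblastoid LYMP1-002 cells (human) receive compounds for 16 hr at 37 C. Viability is taken from CellTiter-Glo ATP luminescence, and AC50 derives from standard Hill fits.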

[11] = MultiTox-Fluor Cytotoxicity Assay - LYMP1-003 - Dead Cells (AID 961); also: nearly all actives have a fitted effect of over 70% in size
Outline: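 Acute toxicity is scored as increased dead-cell protease activity in human lymphoblastoid LYMP1-003 cells after 16 h compound exposure in complete culture medium. Activity is normalized to DMSO basal and 15 uM tetraoctylammonium bromide as full response.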

[12] = MultiTox-Fluor Cytotoxicity Assay - LYMP1-003 - Live Cells (AID 962);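 also: cells exposed to compound for 16 hours at 37 °C; cytotoxic hits lower the live-cell protease signal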
Outline: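 Live-cell protease activity (GF-AFC substrate, 405/510 nm, 60 min at room temperature) after 16 h, 37 C compound exposure of human lymphoblastoid LYMP1-003 cells; concentration-response fitted to the Hill equation for AC50.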

[13] = Cell Viability - LYMP2-013 (AID 970); also: nearly all actives have a fitted effect of over 55% in size; also: potency is read from the fitted curve at half-maximal effect
Outline: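 qHTS cytotoxicity: ATP-dependent luminescence (CellTiter-Glo, 30 min room temperature) read after 24 h compound exposure at 37 C of 2500 LYMP2-013 lymphoblastoid cells per well. Concentration-response fitted with Hill equation to give AC50.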

[14] = Cell Viability - LYMP2-023 (AID 975);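 also: cellular ATP measured by luciferase luminescence as viability proxy; series mostly up to about 92 µM; cells exposed to compound for 24 hours at 37 °C; nearly all actives have a fitted effect of over 55% in size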
Outline: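 Intracellular ATP, read by CellTiter-Glo luminescence, reports viability after 24 hr compound exposure at 37 C. 2500 lymphoblastoid cells/well (LYMP2-023) seeded 5 hr beforehand; Hill fits give AC50; positive control tetraoctylammonium bromide.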

[15] = Cell Viability - LYMP2-025 (AID 976); also: series mostly up to about 92 µM
Outline: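 Cytotoxicity read as loss of intracellular ATP (luciferase luminescence) after 24 h compound treatment at 37 C. Uses LYMP2-025 lymphoblastoid cells in 1536-well format; Hill-equation modelling gives AC50; tetraoctylammonium bromide as positive control.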

[16] = Cell Viability - LYMP2-007 (AID 979);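 also: cells exposed to compound for 24 h before reading; nearly all actives have a fitted effect of over 60% in size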; also: potency is read from the fitted curve at half-maximal effect
Outline: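 AC50 values come from Hill-equation fits of luminescent intracellular ATP (CellTiter-Glo, 30 min, room temperature) following 24 h compound exposure at 37 C. Cells: LYMP2-007 lymphoblastoid line, 2500 per well, in complete culture medium.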

[17] = Cell Viability - LYMP2-008 (AID 980); also: nearly all actives have a fitted effect of over 60% in size; also: potency is read from the fitted curve at half-maximal effect
Outline: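 Cytotoxicity determined from ATP-dependent luciferase luminescence (CellTiter-Glo) following 24 h compound exposure of human lymphoblastoid LYMP2-008 cells at 37 C. Concentration-response data fitted to the Hill equation to give AC50.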

[18] = Cell Viability - LYMP2-026 (AID 989); also: nearly all actives have a fitted effect of over 50% in size
Outline: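 Cytotoxicity read as ATP-dependent luminescence (CellTiter-Glo, 30 min room temperature) after 24 h compound treatment at 37 C. LYMP2-026 lymphoblastoid line seeded at 2500 cells/well; AC50 derived by standard Hill equation.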

[19] = qHTS Assay for Identification of Small Molecule Inducers of Hypoxia Response (AID 2120; active = well fitted curve in the direction sought with a large enough effect in the signal ratio, with a control signal flat, not every such curve was filed as active; the % refers to the signal ratio)
Outline: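 Reporter induction read as the CCF4 blue/green (460nm/530nm) emission ratio after 2.5 h dye loading at room temperature. ME-180 HRE-beta-lactamase cells received titrated compounds for 17 h at 37 degrees Celsius; AC50 values derived.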

[20] = qHTS assay for cell viability of HEK293 cells (AID 743288); conditions: ATP luminescence (CellTiter-Glo), 18 h, hits give low values; also: nearly all actives have a fitted effect of over 50% in size
Outline: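 HEK293, 18 h, 37 C, ATP luminescence. Cells at 2,000/well were allowed at least 5 h to settle before dosing; CellTiter-Glo developed 30 min at RT.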

Row | SMILES | outcome [1] | outcome [2] | outcome [3] | outcome [4] | outcome [5] | Potency [6] | Potency [7] | outcome [8] | Potency [9] | outcome [10] | Potency [11] | outcome [12] | Potency [13] | Potency [14] | Potency [15] | Potency [16] | Potency [17] | Potency [18] | Potency [19] | max response [20]
1 | O=C(O)C(Br)Br | inactive | inactive | inactive | inactive | inactive | inactive | inactive | inactive | inactive | inactive | inactive | inactive | inactive | inactive | inactive | inactive | inactive | inactive | inactive | -1.04%
2 | Nc1cc(Cl)cc(C(=O)O)c1Cl | inactive | inactive | inactive | inactive | inactive | inactive | inactive | inactive | inactive | inactive | inactive | inactive | inactive | inactive | inactive | inactive | inactive | inactive | inactive | 10.5% and -2.29%
3 | C(CCOCC1CO1)COCC1CO1 (stereo not given) | inactive | inactive | inactive | inactive | inactive | inactive | inactive | inactive | inactive | inactive | inactive | inactive | inactive | inactive | inactive | inactive | inactive | inactive | inactive | -15.1%
4 | CN(C)c1ccc(N)cc1 | inactive | inactive | inactive | inactive | inactive | inactive | inactive | inactive | 50.1 µM (active) |  |  |  | 79.4 µM (active) |  |  | 50.1 µM (active) | 50.1 µM (active) |  | inactive | 
5 | CN(C)c1ccc(N(C)C)cc1 | inactive | inactive | inactive | inactive | inactive | inactive | inactive | inactive | 50.1 µM (active) | inactive | inactive | inactive |  | inactive | inactive |  |  | inactive | inactive | -3.92%
6 | O=[N+]([O-])c1ccccc1CCl | inactive | inactive | inactive | inactive | inactive | inactive | inactive | inactive |  | inactive | inactive | inactive |  | inactive | inactive |  |  | inactive | inactive | 2.01%
7 | Cc1cc(C)cc(OP(=O)(Oc2cc(C)cc(C)c2)Oc2cc(C)cc(C)c2)c1 | inactive | inactive | inactive | inactive | inactive | inactive | inactive | inactive | inactive | inactive |  | inactive | inactive | inactive | inactive | inactive | inactive | inactive | inactive | -21.5%
8 | CC(C)[N+](=O)[O-] | inactive | inactive | inactive | inactive | inactive | inactive | inactive | inactive | inactive | inactive | inactive | inactive | inactive | inactive | inactive | inactive | inactive | inactive | inactive | -8.31%
9 | ClC(Cl)(Cl)C(Cl)(Cl)Cl | inactive | inactive | inactive | inactive | inactive | inactive | inactive | inactive | inactive | inactive | inactive | inactive | inactive | inactive | inactive | inactive | inactive | inactive | inactive | 3.22%
10 | Nc1ccc(Cc2ccc(N)cc2)cc1 | inactive | inactive | inactive | inactive | inactive | inactive | inactive | inactive |  | inactive | inactive | inactive | inactive | inactive | inactive | inactive | inactive | inactive | inactive | 9.53% and -1.85%
11 | CC1CC(=O)O1 (stereo not given) | inactive | inactive | inactive | inactive | inactive | inactive | inactive | inactive | inactive | inactive | inactive | inactive | inactive | inactive | inactive | inactive | inactive | inactive | inactive | -7.61%
12 | c1ccc(OCC2CO2)cc1 (stereo not given) | inactive | inactive | inactive | inactive | inactive | inactive | inactive | inactive | inactive | inactive | inactive | inactive | inactive | inactive | inactive | inactive | inactive | inactive | inactive | 5.64%
13 | O=[N+]([O-])c1cccc2c([N+](=O)[O-])cccc12 | inactive | inactive | inactive | inactive | inactive | inactive | inactive | inactive | inactive | inactive | inactive | inactive | inactive | inactive | inactive | inactive | inactive | inactive | inactive | -6.41%
14 | Nc1ccc(-c2ccc(N)c(Cl)c2)cc1Cl | inactive | inactive | inactive | inactive | inactive | inactive | inactive | inactive | inactive |  |  |  | inactive | inactive | inactive | inactive | inactive |  | inactive | -8.22% and -17.1%
